Results on 9 compounds are retold here after PubChem BioAssay (NCATS).

SMILES strings stand for the structures. Several values for one entry are separate records, joined by “and”; a condition that tells them apart may be missing. Equal entries are not always repeated. Results filed as inconclusive are left out. Activity calls are given as the source filed them. Unless noted, calls come from the whole dose curve; as a rule, active = well fitted curve in the direction sought with a large enough effect; inconclusive = small, poorly fitted or top-dose-only effect, or another doubt; inactive = no such curve, though single readings can be large; an effect the other way counts as inactive or inconclusive.

Assay [1] has as its target Ubiquitin carboxyl-terminal hydrolase 2 (Homo sapiens) (UniProt O75604). Briefly: qHTS Validation Assay for Inhibitors of Ubiquitin-specific Protease USP2a Using CHOP2 as the Reporter (AID 463106). In short, it runs like this:
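Fluorescence read-out at Ex 485nm/Em 531nm after 60min RT, following addition of 25nM Ub-CHOP2 plus 25nM reporter substrate to USP2 core (10nM) pretreated 30min with compound. Data normalized to NEM full inhibition; concentration-response curves fitted.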

Assay [2] concerns the target DNA polymerase III PolC-type (Bacillus subtilis (strain 168)) (UniProt P13267). Briefly: qHTS Validation Assay for the Inhibitors of DNA Replication in Gram-Positive Bacteria (AID 485295). Note: potency is the fitted concentration of half-maximal effect. The procedure, abridged:
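Reconstituted B. subtilis Pol III holoenzyme (PolC, beta clamp, SSB, primase) preincubated with compound, then M13Gori single-stranded circular template with dNTPs/NTPs added; room temperature reaction. Stopped with EDTA/PicoGreen; dsDNA fluorescence read, EDTA as full-inhibition control.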
(In general: qHTS replaces the single test concentration by a dilution series.)

Assay [3] has as its target Tumor susceptibility gene 101 protein (Homo sapiens) (UniProt Q99816). Kind of assay: qHTS Validation Assay for Iinhibitors of HIV-1 Budding by Blocking the Interaction of PTAP/TSG101 (AID 485342; calls by dose curve). In short, it runs like this: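 Tsg101 binding domain (10 uM) with FITC-labeled PTAP peptide (50 nM) in HEPES pH 7.5 buffer, 20 min at r.t. with compounds. Binding measured by fluorescence polarization.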

In assay [4] the target is Beta-2 adrenergic receptor (Homo sapiens) (UniProt P07550). Kind of assay: qHTS validation assay of beta-arrestin-biased ligands of beta2-adrenergic receptor (AID 485366). The procedure, abridged: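 qHTS, Tango cells, 1500 cells/well, DMEM + 1% FBS. Cpd 18 hr at 37 degrees C. Luciferin/ATP/CoA detection mix, 15 min RT, luminescence read. %Activity from corrected signal; CRC fit, curve class.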
Sequence of Beta-2 adrenergic receptor (Homo sapiens) (P07550 whole entry, looked up): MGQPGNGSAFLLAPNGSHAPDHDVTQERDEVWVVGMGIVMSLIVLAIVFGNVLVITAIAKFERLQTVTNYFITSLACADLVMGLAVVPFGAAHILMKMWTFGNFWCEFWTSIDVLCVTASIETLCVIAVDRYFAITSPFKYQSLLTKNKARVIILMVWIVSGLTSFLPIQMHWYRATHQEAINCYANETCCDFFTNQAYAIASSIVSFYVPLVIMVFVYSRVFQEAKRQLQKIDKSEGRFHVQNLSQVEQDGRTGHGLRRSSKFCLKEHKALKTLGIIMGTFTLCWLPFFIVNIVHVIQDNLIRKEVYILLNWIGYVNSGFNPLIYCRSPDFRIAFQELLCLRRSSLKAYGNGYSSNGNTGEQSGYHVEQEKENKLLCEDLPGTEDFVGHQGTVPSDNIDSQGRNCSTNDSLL

Assay [5] has as its target ATP-dependent 6-phosphofructokinase (Trypanosoma brucei brucei) (UniProt O15648). Briefly: qHTS Validation Assay to Find Inhibitors of T. brucei phosphofructokinase (AID 485368). Note: potency is the fitted concentration of half-maximal effect. The procedure, abridged: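 Luminescent ADP detection measures PFK turnover of fructose-6-phosphate (0.5 mM) with ATP (0.1 mM) at pH 8.0. Reaction runs 45 min at room temperature with 1.25 nM enzyme; inhibitors tested as titrations up to 57 uM.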

Assay [6] addresses Thioredoxin reductase 1, cytoplasmic (Rattus norvegicus) (UniProt O89049). Kind of assay: qHTS Assay for Substrates of Mammalian Selenoprotein Thioredoxin Reductase 1 (TrxR1) (AID 488772).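 Note: series mostly up to about 57 µM; a drop in NADPH fluorescence below the no-compound background marks a TrxR1 substrate.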 In short, it runs like this: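 In this dual-purpose format, potential substrates are identified from the first fluorescence read after selenite addition, not from the 8-minute delta. Rat enzyme is preincubated with NADPH and then with compound at ~22 deg C.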

Assay [7] addresses M-phase phosphoprotein 8 (Homo sapiens) (UniProt Q99549). Kind of assay: qHTS Validation Assay for Inhibitors for MPP8 Chromodomain Interactions with Methylated Histone Tails (AID 488949). Note: nearly all actives have a fitted effect of over 55% in size. Note: potency is the fitted concentration of half-maximal effect. In short, it runs like this: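 MPP8 (50 nM) was pre-bound to 50 nM biotinylated H3(1-18)K9me3 peptide in PBS pH 7.4 with 0.01% Tween-20. Compounds were then added for 30 min at room temperature, and complex disruption was read by AlphaScreen with streptavidin donor and nickel-chelate acceptor beads.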

Assay [8] deals with Chromobox protein homolog 1 (Homo sapiens) (UniProt P83916). Briefly: qHTS Validation Assay for Inhibitors of HP1-beta Chromodomain Interactions with Methylated Histone Tails (AID 488953). Note: nearly all actives have a fitted effect of over 50% in size. Note: potency is the fitted concentration of half-maximal effect. In short, it runs like this: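 Disruption of preformed HP1-beta:H3K9me3 peptide complexes (both 50 nM, PBS pH 7.4 with 0.01% Tween-20) is measured by AlphaScreen after 30 min compound exposure at room temperature, using streptavidin donor and nickel chelate acceptor beads at 10 ug/mL final.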

Assay [9] has as its target Methanococcus maripaludis chaperonin (MmCpn) (UniProt Q6LX38). Kind of assay: High-Throughput Screening for Modulators of Cytosolic Chaperonin Activity: MmCpn Primary Screen (AID 488978).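 Note: 50 nM MmCpn enzyme hydrolysing 30 µM ATP at 37 °C.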 The procedure, abridged: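 MmCpn at 50 nM final was preincubated 5 min at RT with compound. ATP was then added at 30 uM final for 10 min at 37 C. ADP formed was detected by Transcreener HTRF (665/590 nm).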

The target of assay [10] is Thioredoxin reductase 1, cytoplasmic (Rattus norvegicus) (UniProt O89049). Kind of assay: qHTS Assay for Inhibitors of Mammalian Selenoprotein Thioredoxin Reductase 1 (TrxR1) (AID 488773). Note: nearly all actives have a fitted effect of over 40% in size. Note: potency is the fitted concentration of half-maximal effect. Particulars: Potency: inhibition. In short, it runs like this:
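Inhibition is scored from the loss of NADPH fluorescence between first and last reads of an 8-min kinetic run. Selenite (400 uM) was the substrate, added after 15 min compound preincubation at room temperature.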

For assay [11], the target named is Flap endonuclease 1 (Homo sapiens) (UniProt P39748). Kind of assay: qHTS Validation Assay for the Inhibitors of Human Flap endonuclease 1 (FEN1) (AID 488816). Note: potency is the fitted concentration of half-maximal effect. In short, it runs like this:
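Enzyme reagent 10 nM; cpds pinned; 15 min RT preinc.; substrate 50 nM final; reads t=0 and 15 min; no-enzyme buffer wells as neg. control; normalized data, 4-parameter Hill fit.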

In assay [12] the target is Thyrotropin receptor (Homo sapiens) (UniProt P16473). Briefly: qHTS Assay for Antagonists of the Thyroid Stimulating Hormone Receptor (AID 488980). Note: series mostly up to about 58 µM. In short, it runs like this:
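TSHR-transfected HEK293 cells (2000/well) in HEPES-buffered HBSS with 70 uM RO 20-1724 were stimulated with 4 nM TSH (EC80, final) in the presence of compound. cAMP was measured by HTRF competition after lysis and 30 min at RT.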

Assay [13] is described as follows: Validation screen for inhibitors of Lassa infection (AID 463096; calls by dose curve; note: potency is the fitted concentration of half-maximal effect).
The nature of assay [14]: Quantitative high throughput screen for delayed death inhibitors of the malarial parasite plastid, 96 hour incubation (AID 488745). Note: nearly all actives have a fitted effect of over 70% in size. Note: potency is the fitted concentration of half-maximal effect. The procedure, abridged:
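Readout is firefly luciferase luminescence from an integrated reporter in P. falciparum; lower signal marks inhibited growth. Cultures at 2% hematocrit and 0.1% parasitemia were treated with compound across two generations (96 h, 37 C, 5% CO2).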

Assay [15] in a line: Quantitative high throughput screen for delayed death inhibitors of the malarial parasite plastid, 48 hour incubation (AID 488752). Note: nearly all actives have a fitted effect of over 65% in size. Note: potency is the fitted concentration of half-maximal effect. The procedure, abridged: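 First, compound was pinned into RPMI 1640 medium containing 0.5% Albumax. Next, reporter-parasite-infected erythrocytes were added to 2% hematocrit and 0.1% parasitemia. After 48 h at 37 C under 5% CO2, luciferase detection reagent was added and luminescence read.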

Assay [16] deals with Transient receptor potential cation channel subfamily V member 1 (Homo sapiens) (UniProt Q8NER1). Kind of assay: HTS Assay for Compounds that Act as Enhancers of the Vanilloid Receptor 1 (AID 488979). In short, it runs like this:
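TRPV1 cells loaded with Fluo-8 calcium dye; compound added and Ca2+ signal (ex 480/em 520 nm) followed 3 min, then capsaicin at EC20 added and read 2 more min to detect enhancement.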

Assay [17] has as its target D(1A) dopamine receptor (Homo sapiens) (UniProt P21728). Briefly: HTS Assay for Allosteric Agonists of the Human D1 Dopamine Receptor: Primary Screen for Agonists (AID 488981). The procedure, abridged: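 Tetracycline-induced HEK293 Trex D1 cells with forced coupling to calcium, loaded with no-wash calcium dye; kinetic fluorescence read 180 s after compound addition for agonism, then a further 180 s after an EC20 dopamine challenge for potentiation.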

A short description of assay [18]: Validation screen for small molecules that induce DNA re-replication in MCF 10A normal breast cells (AID 463097). Note: nearly all actives have a fitted effect of over 60% in size. Note: potency is the fitted concentration of half-maximal effect. The procedure, abridged: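 MCF 10A cells exposed to compound 48 hr at 37 C, 5% CO2, then Hoechst-stained 40 min. Laser-scanning imaging of nuclear DNA content (405 nm ex, 500-530 nm em); re-replication scored as rise in nuclei with elevated fluorescence intensity.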

Assay [19] can be described thus: qHTS Validation Assay to Find Inhibitors of Chronic Active B-Cell Receptor Signaling (AID 485345; active = well fitted curve in the direction sought with a large enough effect in the main read-out, with a control signal flat, not every such curve was filed as active). In short, it runs like this: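 TMD8 ABC-DLBCL cells stably carrying doxycycline-inducible IkappaBalpha–green luciferase fusion plus unfused red luciferase; compounds 46 uM to 3 nM, 4 h at 37C with doxycycline. Corrected green/red luminescence ratio normalized to 10 uM MG-132 and basal cell wells; curves fitted.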

Sequence of DNA polymerase III PolC-type (Bacillus subtilis (strain 168)) (P13267 whole entry, looked up): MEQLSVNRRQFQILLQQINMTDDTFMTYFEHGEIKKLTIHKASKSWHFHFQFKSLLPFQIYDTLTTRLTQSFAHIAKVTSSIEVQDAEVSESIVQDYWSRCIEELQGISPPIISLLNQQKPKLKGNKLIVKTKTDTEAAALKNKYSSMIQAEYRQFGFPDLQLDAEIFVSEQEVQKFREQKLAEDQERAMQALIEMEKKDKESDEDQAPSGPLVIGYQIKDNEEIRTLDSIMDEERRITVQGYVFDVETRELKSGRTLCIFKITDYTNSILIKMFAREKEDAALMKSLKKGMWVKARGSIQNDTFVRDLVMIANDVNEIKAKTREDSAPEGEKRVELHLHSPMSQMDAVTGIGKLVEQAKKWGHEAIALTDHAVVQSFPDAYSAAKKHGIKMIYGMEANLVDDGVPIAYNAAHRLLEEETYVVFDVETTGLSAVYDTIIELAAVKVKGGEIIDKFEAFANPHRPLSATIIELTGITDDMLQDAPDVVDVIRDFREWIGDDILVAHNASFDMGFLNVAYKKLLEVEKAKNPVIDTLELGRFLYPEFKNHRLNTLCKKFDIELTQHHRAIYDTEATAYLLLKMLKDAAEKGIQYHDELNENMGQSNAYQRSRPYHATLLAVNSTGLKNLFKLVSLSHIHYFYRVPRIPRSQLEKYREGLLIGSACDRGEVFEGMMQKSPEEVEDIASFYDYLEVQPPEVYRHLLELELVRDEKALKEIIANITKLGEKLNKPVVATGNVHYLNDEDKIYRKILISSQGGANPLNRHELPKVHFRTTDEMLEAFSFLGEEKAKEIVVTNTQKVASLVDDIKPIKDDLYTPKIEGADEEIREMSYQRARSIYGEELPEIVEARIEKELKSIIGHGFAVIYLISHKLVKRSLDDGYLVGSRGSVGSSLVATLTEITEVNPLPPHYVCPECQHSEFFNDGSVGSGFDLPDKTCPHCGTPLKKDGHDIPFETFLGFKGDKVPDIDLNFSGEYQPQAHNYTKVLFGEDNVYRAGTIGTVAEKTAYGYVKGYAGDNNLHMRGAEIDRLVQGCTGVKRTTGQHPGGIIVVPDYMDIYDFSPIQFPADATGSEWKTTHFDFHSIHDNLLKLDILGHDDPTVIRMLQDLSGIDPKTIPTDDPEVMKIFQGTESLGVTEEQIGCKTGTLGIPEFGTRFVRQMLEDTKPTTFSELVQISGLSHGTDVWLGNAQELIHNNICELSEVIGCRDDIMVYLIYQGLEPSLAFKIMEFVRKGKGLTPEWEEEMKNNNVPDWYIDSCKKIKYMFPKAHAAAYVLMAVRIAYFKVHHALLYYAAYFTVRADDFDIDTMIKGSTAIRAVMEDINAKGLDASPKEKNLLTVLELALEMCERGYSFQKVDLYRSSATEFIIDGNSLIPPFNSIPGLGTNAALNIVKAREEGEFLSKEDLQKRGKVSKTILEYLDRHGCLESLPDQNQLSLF
Sequence of M-phase phosphoprotein 8 (Homo sapiens) (Q99549 whole entry, looked up): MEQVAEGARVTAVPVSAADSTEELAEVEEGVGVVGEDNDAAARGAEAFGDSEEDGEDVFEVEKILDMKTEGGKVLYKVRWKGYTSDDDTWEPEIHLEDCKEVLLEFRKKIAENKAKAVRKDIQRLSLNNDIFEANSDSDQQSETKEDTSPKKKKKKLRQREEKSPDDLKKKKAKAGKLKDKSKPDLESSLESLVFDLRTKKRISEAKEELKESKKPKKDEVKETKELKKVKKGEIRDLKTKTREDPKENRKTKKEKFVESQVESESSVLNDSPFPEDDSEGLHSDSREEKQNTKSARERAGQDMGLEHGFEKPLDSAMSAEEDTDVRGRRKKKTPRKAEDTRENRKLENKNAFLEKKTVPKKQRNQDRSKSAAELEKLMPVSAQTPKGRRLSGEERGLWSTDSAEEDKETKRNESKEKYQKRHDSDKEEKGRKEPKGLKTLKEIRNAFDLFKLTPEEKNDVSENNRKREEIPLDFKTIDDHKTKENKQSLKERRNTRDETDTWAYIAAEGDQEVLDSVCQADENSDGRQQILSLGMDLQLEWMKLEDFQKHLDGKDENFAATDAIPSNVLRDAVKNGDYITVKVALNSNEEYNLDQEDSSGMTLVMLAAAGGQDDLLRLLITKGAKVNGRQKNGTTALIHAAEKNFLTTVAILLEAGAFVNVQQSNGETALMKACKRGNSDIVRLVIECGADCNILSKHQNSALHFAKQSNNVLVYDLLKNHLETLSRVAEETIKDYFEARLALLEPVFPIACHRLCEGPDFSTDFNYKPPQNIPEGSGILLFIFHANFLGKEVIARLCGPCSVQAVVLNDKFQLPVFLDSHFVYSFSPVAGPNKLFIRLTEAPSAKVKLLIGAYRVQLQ
Sequence of Thyrotropin receptor (Homo sapiens) (P16473 whole entry, looked up): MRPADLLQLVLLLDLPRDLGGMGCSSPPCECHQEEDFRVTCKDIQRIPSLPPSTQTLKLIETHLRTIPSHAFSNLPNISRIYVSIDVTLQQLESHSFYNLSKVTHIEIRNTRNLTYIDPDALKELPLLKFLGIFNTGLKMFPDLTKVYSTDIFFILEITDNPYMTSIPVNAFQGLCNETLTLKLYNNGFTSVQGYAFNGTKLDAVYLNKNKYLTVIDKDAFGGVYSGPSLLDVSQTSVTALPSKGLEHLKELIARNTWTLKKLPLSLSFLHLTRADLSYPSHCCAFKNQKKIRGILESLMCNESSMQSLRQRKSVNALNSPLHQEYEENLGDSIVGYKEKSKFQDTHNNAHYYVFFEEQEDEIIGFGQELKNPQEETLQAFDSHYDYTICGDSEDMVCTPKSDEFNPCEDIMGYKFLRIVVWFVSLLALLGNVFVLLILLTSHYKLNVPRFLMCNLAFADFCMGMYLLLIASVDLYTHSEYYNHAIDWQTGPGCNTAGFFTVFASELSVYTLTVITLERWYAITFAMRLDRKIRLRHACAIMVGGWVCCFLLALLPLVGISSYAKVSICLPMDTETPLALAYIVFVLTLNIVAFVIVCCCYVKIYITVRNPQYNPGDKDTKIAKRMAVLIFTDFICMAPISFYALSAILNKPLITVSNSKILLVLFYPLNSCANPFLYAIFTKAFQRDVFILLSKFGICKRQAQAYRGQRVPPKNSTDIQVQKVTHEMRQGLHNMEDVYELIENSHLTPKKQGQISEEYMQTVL
Sequence of ATP-dependent 6-phosphofructokinase (Trypanosoma brucei brucei) (O15648 whole entry, looked up): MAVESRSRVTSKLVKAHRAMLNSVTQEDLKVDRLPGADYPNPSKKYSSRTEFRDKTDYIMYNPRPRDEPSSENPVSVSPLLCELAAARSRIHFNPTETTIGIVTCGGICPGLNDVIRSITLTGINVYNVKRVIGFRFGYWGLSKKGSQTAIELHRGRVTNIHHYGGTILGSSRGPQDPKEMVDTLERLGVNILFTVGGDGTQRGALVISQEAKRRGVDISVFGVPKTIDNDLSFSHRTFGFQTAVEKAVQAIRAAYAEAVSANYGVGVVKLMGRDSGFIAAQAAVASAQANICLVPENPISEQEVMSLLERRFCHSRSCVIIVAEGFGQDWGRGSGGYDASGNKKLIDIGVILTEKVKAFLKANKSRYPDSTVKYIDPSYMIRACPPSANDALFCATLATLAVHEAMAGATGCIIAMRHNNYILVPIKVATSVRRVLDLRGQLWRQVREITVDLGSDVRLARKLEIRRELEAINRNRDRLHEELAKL
Sequence of Thioredoxin reductase 1, cytoplasmic (Rattus norvegicus) (O89049 whole entry, looked up): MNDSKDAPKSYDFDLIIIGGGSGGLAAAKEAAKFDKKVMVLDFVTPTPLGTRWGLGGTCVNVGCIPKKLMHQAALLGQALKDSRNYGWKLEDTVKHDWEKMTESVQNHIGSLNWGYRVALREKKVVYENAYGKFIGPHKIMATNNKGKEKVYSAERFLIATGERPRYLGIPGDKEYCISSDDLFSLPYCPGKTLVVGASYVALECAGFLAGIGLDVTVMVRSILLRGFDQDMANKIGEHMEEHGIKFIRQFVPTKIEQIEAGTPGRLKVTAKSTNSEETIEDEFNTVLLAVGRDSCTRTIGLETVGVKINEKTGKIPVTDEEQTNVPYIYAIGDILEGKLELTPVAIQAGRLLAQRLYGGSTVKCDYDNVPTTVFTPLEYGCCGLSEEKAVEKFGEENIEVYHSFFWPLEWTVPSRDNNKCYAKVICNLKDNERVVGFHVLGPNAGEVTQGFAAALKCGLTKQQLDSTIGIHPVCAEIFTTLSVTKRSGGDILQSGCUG
Sequence of Ubiquitin carboxyl-terminal hydrolase 2 (Homo sapiens) (O75604 whole entry, looked up): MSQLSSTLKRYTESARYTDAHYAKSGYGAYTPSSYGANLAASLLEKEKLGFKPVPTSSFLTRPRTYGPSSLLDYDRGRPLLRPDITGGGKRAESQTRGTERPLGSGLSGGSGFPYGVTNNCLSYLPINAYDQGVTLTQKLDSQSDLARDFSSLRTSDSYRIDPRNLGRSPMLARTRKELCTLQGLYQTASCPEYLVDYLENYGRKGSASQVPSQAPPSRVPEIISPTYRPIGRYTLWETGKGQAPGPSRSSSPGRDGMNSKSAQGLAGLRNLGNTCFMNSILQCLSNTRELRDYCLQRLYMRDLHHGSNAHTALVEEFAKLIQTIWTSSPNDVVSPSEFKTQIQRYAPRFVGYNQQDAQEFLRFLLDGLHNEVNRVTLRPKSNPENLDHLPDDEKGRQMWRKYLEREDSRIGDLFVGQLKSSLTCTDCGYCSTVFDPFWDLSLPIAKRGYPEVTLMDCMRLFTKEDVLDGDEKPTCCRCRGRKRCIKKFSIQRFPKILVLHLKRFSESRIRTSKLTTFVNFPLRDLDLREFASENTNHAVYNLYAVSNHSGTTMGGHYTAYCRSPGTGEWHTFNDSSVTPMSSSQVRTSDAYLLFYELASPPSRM

Consider `CCCN1CCc2cc(O)cc3c2[C@H]1Cc1ccc(O)c(O)c1-3`, for which the Potency entry in assay [1] and in assay [2] was “inactive” throughout. Moreover, the outcome in [3], in [4], in assay [6] and in assay [9] was inactive. The values for the Potency in assay [5], in [7] and in assay [8] were 3.01 µM (active), 11.9 µM (active) and 1.34 µM (active), respectively.
On to `O=c1c2ccccc2[se]n1-c1ccccc1`, for which the Potency result in assay [1], in [10] and in assay [11] was “inactive” in each case. In addition, the Potency was 4.74 µM (active) in [2]; 1.51 µM (active) in assay [5]; 5.01 µM (active) and 2.99 µM (active) in [7]; 25.1 µM (active) in [8]. For the same compound, the compound was classed as inactive in assay [3], in [4], in assay [6], in [9] and in [12].
Consider `CCCn1c(C)c(C(=O)c2ccc3ccccc3c2)c2ccccc21`, for which the Potency entry in assay [13], in [1], in assay [2], in assay [14], in [15] and in [10] was “inactive” throughout. The Potency result in assay [11], in [7], in assay [8] and in assay [17] was “inactive” throughout. Also, the compound was classed as inactive in assay [3], in assay [4], in assay [6], in assay [9], in assay [16] and in assay [12].
With `c1ccc2c(c1)[I+]c1ccccc1-2`, the Potency in assay [13] was 0.251 µM (active); in assay [18], 6.31 µM (active); in assay [14] it was 0.131 µM (active); in [15], 0.147 µM (active). Moreover, the Potency result in [1], in [2], in assay [5], in assay [7], in assay [8] and in [17] was “inactive” each time. In addition, the call in assay [3], in assay [4], in assay [6], in [9], in assay [16] and in assay [12] was inactive.
Turning to `CCCCCCC(C)(C)c1ccc([C@@H]2C[C@H](O)CC[C@H]2CCCO)c(O)c1`, the Potency entry in assay [1], in [19], in assay [5], in assay [10], in assay [11] and in assay [7] was “inactive” in each case. For the same compound, the Potency entry in [17] was “inactive”. The result in assay [3], in assay [4], in assay [9], in assay [16] and in assay [12] was inactive. Besides, the Potency in [14] was 4.65 µM (active); in [15] it was 11.7 µM (active).
`CC(C)CC(NP(=O)(O)O[C@@H]1O[C@@H](C)[C@H](O)[C@@H](O)[C@H]1O)C(=O)NC(Cc1c[nH]c2ccccc12)C(=O)O` (stereo partly drawn): the Potency result in assay [13], in [18], in assay [14], in assay [15], in assay [11] and in assay [7] was “inactive” each time. Besides, the outcome in assay [16] and in [12] was inactive.
For `c1ccc2c(N3CCNCC3)cccc2c1`, the Potency entry in assay [13], in assay [18], in assay [1], in assay [2], in assay [5] and in assay [14] was “inactive” each time. In addition, the Potency result in assay [15], in assay [10], in [11], in [7] and in assay [8] was “inactive” throughout. Besides, the compound was called inactive in [3], in assay [4], in assay [6], in [9], in [16] and in [12].
Take `C=CCN1CCc2cccc3c2[C@H]1Cc1ccc(O)c(O)c1-3`: the Potency entry in [1], in [2] and in [11] was “inactive” in each case. Also, the outcome in assay [3], in assay [4], in assay [6] and in [9] was inactive. In addition, the Potency was 5.97 µM (active) in assay [10] and 44.7 µM (active) in assay [8].
Turning to `CC(N)[C@H](O)c1ccc(O)c(O)c1` (stereo partly drawn), the Potency result in assay [13], in assay [18], in [1], in [2], in assay [19] and in assay [14] was “inactive” in each case. Also, the Potency result in [15] and in assay [17] was “inactive” throughout. Also, the result in assay [3], in [4], in assay [6], in assay [9] and in assay [16] was inactive. The Potency was 5.36 µM (active) in [5], 11.9 µM (active) in assay [10], 2.67 µM (active) in assay [11] and 29.9 µM (active) in assay [7].
